According to PubChem BioAssay:
For some assays here: Entries with a potency or affinity are not part of this list. Calls of active or inactive are those of the source. Unless noted, the rule behind the calls is not given here.

Tests used:
[1] = antimalarial activity against Dd2 strain (AID 2302;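 active = growth inhibition above 50% at the single 2 µM test dose, taken to imply half-maximal potency below 2 µM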;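 note: 0% = DMSO untreated growth and 100% = chloroquine plus artemisinin killed control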); conditions: P. falciparum Dd2 in RBCs, LDH growth readout, 72 h; at 2 µM; stronger effect = higher value
[2] = human hepatoma cell viability loss – ATP luminescence, cytotoxicity control for P. falciparum antimalarial project, primary screen (AID 2303;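 active = inhibition above 50%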;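 note: 0% = DMSO wells and 100% = digitonin-killed cells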); conditions: HepG2 viability, 24-48 h, at 10 µM, stronger effect = higher value
[3] = biological target: L-lactate dehydrogenase (Plasmodium falciparum (isolate CDC / Honduras)) (UniProt Q27743); test: PfLDH activity inhibition – cell lysate, 3D7 strain, counter-screen for P. falciparum growth inhibition project (AID 2304);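 note: 0% = vehicle and 100% = reference inhibitor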; conditions: P. falciparum 3D7 crude extract, LDH APAD/NBT absorbance; at 2 µM; stronger effect = higher value
[4] = inhibition of 3D7 malaria parasite growth – strain 3D7 (AID 2306);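 note: 0% = DMSO wells and 100% = chloroquine plus artemisinin control wells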; conditions: P. falciparum 3D7 erythrocytic growth, LDH absorbance, 72 h; at 2 µM; stronger effect = higher value
[5] = biological target: Calcium-dependent protein kinase 1 (Plasmodium falciparum (isolate 3D7)) (UniProt P62344); test: PfCDPK1 kinase inhibitors, biochemical, TCAMS library (AID 1159585; cut-off not given, nearly all actives have IC50 up to about 0.98 µM;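 note: inhibitors leave more ATP so luminescence rises with inhibition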); conditions: recombinant PfCDPK1, Kinase-Glo ATP depletion luminescence
[6] = biological target: Plasmodium falciparum protein kinase 6 (PK6, PF3D7_1337100) (UniProt Q8IDW1); test: PfPK6 kinase inhibitors, biochemical, TCAMS library (AID 1159586); conditions: recombinant PfPK6, Kinase-Glo ATP depletion luminescence
[7] = biological target: Protein kinase 7 (PK7), Plasmodium falciparum 3D7 (PF3D7_0213400) (UniProt Q7YTF7); test: inhibition of Plasmodium PK7 catalytic activity – biochemical, TCAMS antimalarial set, Kinase-Glo luminescence (AID 1159587); conditions: recombinant PfPK7, Kinase-Glo ATP depletion luminescence
[8] = biological target: Calcium-dependent protein kinase 4 (Plasmodium falciparum (isolate 3D7)) (UniProt Q8IBS5); test: PfCDPK4 kinase inhibitors, biochemical, TCAMS library (AID 1159588; cut-off not given, nearly all actives have IC50 up to about 0.91 µM); conditions: recombinant PfCDPK4, Kinase-Glo ATP depletion luminescence
Sequence of Calcium-dependent protein kinase 4 (Plasmodium falciparum (isolate 3D7)) (Q8IBS5 whole entry, looked up): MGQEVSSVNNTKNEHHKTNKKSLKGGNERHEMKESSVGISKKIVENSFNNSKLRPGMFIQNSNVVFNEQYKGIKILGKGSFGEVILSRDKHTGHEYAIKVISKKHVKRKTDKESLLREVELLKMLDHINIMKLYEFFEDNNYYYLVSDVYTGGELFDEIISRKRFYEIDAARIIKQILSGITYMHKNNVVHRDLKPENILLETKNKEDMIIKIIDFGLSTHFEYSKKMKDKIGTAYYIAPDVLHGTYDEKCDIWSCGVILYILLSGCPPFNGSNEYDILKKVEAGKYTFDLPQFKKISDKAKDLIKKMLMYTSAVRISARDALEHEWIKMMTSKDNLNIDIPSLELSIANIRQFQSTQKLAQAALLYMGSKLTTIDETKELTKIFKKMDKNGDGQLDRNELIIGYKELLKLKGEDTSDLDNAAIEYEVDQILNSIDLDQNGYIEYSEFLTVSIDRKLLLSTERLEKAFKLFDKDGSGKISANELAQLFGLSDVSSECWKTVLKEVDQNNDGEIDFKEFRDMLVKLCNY

Sequence of Protein kinase 7 (PK7), Plasmodium falciparum 3D7 (PF3D7_0213400) (Q7YTF7 1-343): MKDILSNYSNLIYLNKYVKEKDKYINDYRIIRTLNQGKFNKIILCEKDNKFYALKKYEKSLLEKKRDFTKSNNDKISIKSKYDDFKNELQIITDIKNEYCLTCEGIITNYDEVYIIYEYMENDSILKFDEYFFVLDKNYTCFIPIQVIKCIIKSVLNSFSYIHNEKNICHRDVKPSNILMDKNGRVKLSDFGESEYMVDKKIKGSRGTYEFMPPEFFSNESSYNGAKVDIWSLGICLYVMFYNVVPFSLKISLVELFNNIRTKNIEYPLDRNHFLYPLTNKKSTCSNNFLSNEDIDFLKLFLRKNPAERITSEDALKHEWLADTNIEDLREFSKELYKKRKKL
Sequence of L-lactate dehydrogenase (Plasmodium falciparum (isolate CDC / Honduras)) (Q27743 whole entry, looked up): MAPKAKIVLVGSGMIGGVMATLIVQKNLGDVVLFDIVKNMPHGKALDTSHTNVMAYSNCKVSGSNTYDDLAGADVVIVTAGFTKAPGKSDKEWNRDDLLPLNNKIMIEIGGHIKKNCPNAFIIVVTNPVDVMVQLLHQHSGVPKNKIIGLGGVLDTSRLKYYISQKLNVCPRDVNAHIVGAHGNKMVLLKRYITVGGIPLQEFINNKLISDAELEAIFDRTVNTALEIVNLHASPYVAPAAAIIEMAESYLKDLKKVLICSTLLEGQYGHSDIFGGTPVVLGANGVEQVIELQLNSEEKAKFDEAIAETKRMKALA
Sequence of Calcium-dependent protein kinase 1 (Plasmodium falciparum (isolate 3D7)) (P62344 whole entry, looked up): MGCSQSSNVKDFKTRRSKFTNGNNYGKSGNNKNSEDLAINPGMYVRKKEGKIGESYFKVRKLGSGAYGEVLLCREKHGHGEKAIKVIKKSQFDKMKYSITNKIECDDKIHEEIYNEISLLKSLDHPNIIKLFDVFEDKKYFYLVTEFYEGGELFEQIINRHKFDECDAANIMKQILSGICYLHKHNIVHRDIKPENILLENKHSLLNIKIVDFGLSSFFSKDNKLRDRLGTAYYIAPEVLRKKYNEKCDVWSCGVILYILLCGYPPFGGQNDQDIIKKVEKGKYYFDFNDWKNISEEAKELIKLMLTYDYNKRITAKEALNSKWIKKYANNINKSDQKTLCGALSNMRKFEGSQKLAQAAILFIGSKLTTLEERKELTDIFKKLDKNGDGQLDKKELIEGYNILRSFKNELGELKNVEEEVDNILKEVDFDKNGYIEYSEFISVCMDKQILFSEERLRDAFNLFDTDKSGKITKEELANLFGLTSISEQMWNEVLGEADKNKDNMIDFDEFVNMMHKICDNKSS
Sequence of Plasmodium falciparum protein kinase 6 (PK6, PF3D7_1337100) (Q8IDW1 1-305): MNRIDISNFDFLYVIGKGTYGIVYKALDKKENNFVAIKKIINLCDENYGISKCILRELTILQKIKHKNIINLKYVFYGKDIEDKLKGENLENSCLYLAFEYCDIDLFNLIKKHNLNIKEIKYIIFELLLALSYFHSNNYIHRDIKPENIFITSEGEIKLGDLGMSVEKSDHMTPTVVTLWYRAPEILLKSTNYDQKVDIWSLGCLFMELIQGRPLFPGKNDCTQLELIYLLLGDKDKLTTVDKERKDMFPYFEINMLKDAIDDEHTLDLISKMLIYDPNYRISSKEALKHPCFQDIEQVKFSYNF

CCCC(C(=O)OCCN(CC)CC)(c1ccc(Cl)cc1)c1ccc(Cl)cc1
inactive: inhibition [2] 7% | inhibition [3] 2% | outcome [5] | outcome [6] | outcome [7] | outcome [8]
active: growth inhibition [1] 87% | growth inhibition [4] 91%

OCc1ccc2nc3c(cc2c1)-c1cccc2cccc-3c12
inactive: growth inhibition [1] -1% | inhibition [2] 16% | inhibition [3] 4% | outcome [5] | outcome [6] | outcome [7] | outcome [8]
active: growth inhibition [4] 96%

CCN(CC)CCCN(CCCN(CC)CC)c1cc(C)nc(Nc2ccc3cc(Br)ccc3c2)n1
inactive: inhibition [2] 12% | inhibition [3] 3% | outcome [5] | outcome [6] | outcome [7] | outcome [8]
active: growth inhibition [1] 73% | growth inhibition [4] 100%

Cc1cc(-c2ccc(CNCc3ccc(F)cc3)cc2)ccc1S(=O)(=O)NCCN1CCCC1
active: inhibition [2] 95% | growth inhibition [4] 100%
inactive: growth inhibition [1] 41% | inhibition [3] -1% | outcome [5] | outcome [6] | outcome [7] | outcome [8]

FC(F)(F)c1ccc2nc(-c3ccc(-c4ccc(CN5CCN(c6cnccn6)CC5)cc4)cc3)[nH]c2c1
active: growth inhibition [1] 50% | growth inhibition [4] 99%
inactive: inhibition [2] 21% | inhibition [3] -7% | outcome [5] | outcome [6] | outcome [7] | outcome [8]

O=C(N[C@@H](CC1CCCCC1)C(=O)NC1CCCc2ccccc21)c1ccc(O)c(-c2cccc(C(F)(F)F)c2)c1 (stereo not given in full)
inactive: inhibition [2] -4% | inhibition [3] 5% | outcome [5] | outcome [6] | outcome [7] | outcome [8]
active: growth inhibition [1] 99% | growth inhibition [4] 100%

CN(Cc1cccc(F)c1)C1CCCN(c2cc(NC(=O)c3ccccc3)ccn2)C1 (stereo not given)
active: growth inhibition [1] 50% | growth inhibition [4] 93%
inactive: inhibition [2] 3% | inhibition [3] -3% | outcome [5] | outcome [6] | outcome [7] | outcome [8]

Cn1cncc1C(=O)Nc1cccc(-c2ccc(-c3nc4ccccc4[nH]3)s2)c1
active: growth inhibition [4] 102%
inactive: growth inhibition [1] 25% | inhibition [2] -3% | inhibition [3] -3% | outcome [5] | outcome [6] | outcome [7] | outcome [8]

O=C1CCCN1CCCNCc1ccc(-c2cccc(-c3nc4ccccc4[nH]3)c2)cc1
active: growth inhibition [4] 96%
inactive: growth inhibition [1] 0% | inhibition [2] 19% | inhibition [3] -5% | outcome [5] | outcome [6] | outcome [7] | outcome [8]

Cc1ccc(C(=O)Nc2ccc(Nc3ccnc4cc(-c5ccncc5)ccc34)cc2O)cc1
active: growth inhibition [1] 100% | growth inhibition [4] 97%
inactive: inhibition [2] 14% | inhibition [3] 1% | outcome [5] | outcome [6] | outcome [7] | outcome [8]

CC[C@H](N=C(Nc1ccc(C#N)cc1O)Nc1cccc(Cl)c1Cl)c1ccccc1
inactive: inhibition [2] -2% | inhibition [3] -1% | outcome [5] | outcome [6] | outcome [7] | outcome [8]
active: growth inhibition [1] 71% | growth inhibition [4] 91%

Cc1cc(C=C2SC(=Nc3ccccc3)N(C3CCCC3)C2=O)c(C)n1-c1ccc(Cl)cc1
active: growth inhibition [1] 70% | growth inhibition [4] 100%
inactive: inhibition [2] -8% | inhibition [3] -1% | outcome [5] | outcome [6] | outcome [7] | outcome [8]

CCOC(=O)c1[nH]c(-c2cc(Cl)nc(Cl)c2)nc1NC(=S)NCCCN1CCOCC1
active: growth inhibition [1] 71% | growth inhibition [4] 89%
inactive: inhibition [2] 13% | inhibition [3] 3% | outcome [5] | outcome [6] | outcome [7] | outcome [8]

C[C@H](O)[C@@](C)(CO)NCc1ccc2c3c(cccc13)-c1ccccc1-2
active: growth inhibition [1] 85% | inhibition [2] 81% | growth inhibition [4] 95%
inactive: inhibition [3] -2% | outcome [5] | outcome [6] | outcome [7] | outcome [8]

CS(=O)(=O)Nc1ccc2[nH]cc(C3CCN(CC(O)C4CCN(C(=O)/C=C/c5ccc(Cl)c(Cl)c5)CC4)CC3)c2c1 (stereo not given)
active: growth inhibition [4] 101%
inactive: growth inhibition [1] -10% | inhibition [2] 28% | inhibition [3] -3% | outcome [5] | outcome [6] | outcome [7] | outcome [8]

Cc1cccc2[nH]c(-c3ccc(-c4cccc(CNCCCN5CCCC5=O)c4)s3)nc12
active: growth inhibition [4] 101%
inactive: growth inhibition [1] 26% | inhibition [2] 14% | inhibition [3] -9% | outcome [5] | outcome [6] | outcome [7] | outcome [8]

O=C(COc1ccc(Cl)c(Cl)c1)NCCCCCN1CCCN(C(=O)Nc2cc(Cl)cc(Cl)c2)CC1
active: growth inhibition [4] 89%
inactive: growth inhibition [1] 1% | inhibition [2] 44% | inhibition [3] -5% | outcome [5] | outcome [6] | outcome [7] | outcome [8]

CN(c1ccc2c(c1)nc(NC(=O)C1(c3cc(F)ccc3F)CC1)n2C)c1ccnc(Nc2cccc(CS(C)(=O)=O)c2)n1
active: growth inhibition [4] 89%
inactive: growth inhibition [1] 46% | inhibition [2] 42% | inhibition [3] 6% | outcome [5] | outcome [6] | outcome [7] | outcome [8]

COc1cc(-n2cnc3cc(-c4ccc([N+](=O)[O-])cc4)sc3c2=O)ccc1OCCN1CCCC1
active: growth inhibition [1] 79% | growth inhibition [4] 97%
inactive: inhibition [2] 44% | inhibition [3] -4% | outcome [5] | outcome [6] | outcome [7] | outcome [8]

CS(=O)(=O)NCCCNCc1cccc(-c2ccc(-c3nc4ccccc4[nH]3)s2)c1
active: growth inhibition [4] 90%
inactive: growth inhibition [1] -1% | inhibition [2] 24% | inhibition [3] 6% | outcome [5] | outcome [6] | outcome [7] | outcome [8]

Nc1n[nH]c(-c2ccccc2Nc2ccnc3cc(-c4nccs4)ccc23)n1
inactive: inhibition [3] -2% | outcome [5] | outcome [6] | outcome [7] | outcome [8]
active: growth inhibition [1] 94% | inhibition [2] 98% | growth inhibition [4] 100%

CC(C)CCn1c(Sc2ccc([N+](=O)[O-])cc2C(F)(F)F)nnc1-c1ccccc1Cl
inactive: growth inhibition [1] 43% | inhibition [2] -5% | inhibition [3] 6% | outcome [5] | outcome [6] | outcome [7] | outcome [8]
active: growth inhibition [4] 99%

CC(C)c1ccc(OCC(O)CN(C)C(C)C(O)c2ccccc2)c(Br)c1 (stereo not given)
inactive: inhibition [2] 36% | inhibition [3] -3% | outcome [5] | outcome [6] | outcome [7] | outcome [8]
active: growth inhibition [1] 97% | growth inhibition [4] 95%

CCC(C)(C)c1ccc(N2C(N)=NC(N)=NC2(C)C)cc1
active: growth inhibition [4] 91%
inactive: growth inhibition [1] 4% | inhibition [2] 40% | inhibition [3] -1% | outcome [5] | outcome [6] | outcome [7] | outcome [8]

CC(C)c1ccc(NC(=O)NCCCC2CCCN(CCCCCNC(=O)/C=C/c3ccc(Cl)c(Cl)c3)C2)cc1 (stereo not given)
active: growth inhibition [4] 90%
inactive: growth inhibition [1] 42% | inhibition [2] 25% | inhibition [3] -2% | outcome [5] | outcome [6] | outcome [7] | outcome [8]

O=C(NCCCCN1CCN(c2cccc3c2OCCO3)CC1)c1ccc(NC(=O)c2cc(Cl)cc(Cl)c2)cc1
active: growth inhibition [1] 89% | growth inhibition [4] 101%
inactive: inhibition [2] 21% | inhibition [3] -3% | outcome [5] | outcome [6] | outcome [7] | outcome [8]

CC(C)N1CCN(CCCCNc2c3ccccc3nc3ccccc23)CC1
inactive: growth inhibition [1] -4% | inhibition [2] 38% | inhibition [3] -6% | outcome [5] | outcome [6] | outcome [7] | outcome [8]
active: growth inhibition [4] 100%

Cc1cccc(C)c1OC(=O)[C@@H](C)[C@@H](O)C1(Sc2ccccc2)CCN(C)CC1
active: growth inhibition [1] 92% | growth inhibition [4] 98%
inactive: inhibition [2] 23% | inhibition [3] 1% | outcome [5] | outcome [6] | outcome [7] | outcome [8]

FC(F)(F)c1cccc(Nc2nc(-c3ccccc3)nc3ncccc23)c1
inactive: inhibition [2] 17% | inhibition [3] -1% | outcome [5] | outcome [6] | outcome [7] | outcome [8]
active: growth inhibition [1] 97% | growth inhibition [4] 97%

Cc1nn(CC(O)Cn2c3ccc(Br)cc3c3cc(Br)ccc32)c(C)c1Br (stereo not given)
inactive: inhibition [2] 4% | inhibition [3] 1% | outcome [5] | outcome [6] | outcome [7] | outcome [8]
active: growth inhibition [1] 81% | growth inhibition [4] 98%

CN(C)c1cccc2c1nc(-c1ccc3c(c1)CCO3)n2CCNCc1ccccc1
inactive: inhibition [2] 6% | inhibition [3] 0% | outcome [5] | outcome [6] | outcome [7] | outcome [8]
active: growth inhibition [1] 85% | growth inhibition [4] 99%

CN1CCN(c2ccnc3ccc(NC(=O)Nc4ccc(Cl)c(Cl)c4)cc23)CC1
inactive: growth inhibition [1] 17% | inhibition [2] 0% | inhibition [3] -4% | outcome [5] | outcome [6] | outcome [7] | outcome [8]
active: growth inhibition [4] 97%

CN1CCN(Cc2ccc(OCc3cccc(COc4ccc(CN5CCN(C)CC5)cc4I)c3)c(I)c2)CC1
inactive: inhibition [3] 0% | outcome [5] | outcome [6] | outcome [7] | outcome [8]
active: growth inhibition [1] 69% | inhibition [2] 93% | growth inhibition [4] 92%

Cn1c(=O)c2cc(C(=O)NCCCN3CCCCCC3)sc2c2ccccc21
inactive: inhibition [2] 32% | inhibition [3] 0% | outcome [5] | outcome [6] | outcome [7] | outcome [8]
active: growth inhibition [1] 99% | growth inhibition [4] 99%

CCCc1cnc2nc(N)nc(N)c2c1C
active: inhibition [2] 68% | growth inhibition [4] 93%
inactive: growth inhibition [1] 3% | inhibition [3] -3% | outcome [5] | outcome [6] | outcome [7] | outcome [8]

COc1ccccc1N(C)CCNc1cc(C)nc(Nc2ccccc2)n1
inactive: growth inhibition [1] 13% | inhibition [2] 10% | inhibition [3] -1% | outcome [5] | outcome [6] | outcome [7] | outcome [8]
active: growth inhibition [4] 96%

CN1CCN(CCCN(Cc2csc(-c3ccc(CNCc4ccccc4)cc3)n2)S(=O)(=O)c2ccccc2)CC1
inactive: inhibition [2] 17% | inhibition [3] 7% | outcome [5] | outcome [6] | outcome [7] | outcome [8]
active: growth inhibition [1] 78% | growth inhibition [4] 99%

Cc1ccc(C)c2sc(N(CCCn3ccnc3)C(=O)C=Cc3cccs3)nc12
inactive: inhibition [2] 20% | inhibition [3] 0% | outcome [5] | outcome [6] | outcome [7] | outcome [8]
active: growth inhibition [1] 93% | growth inhibition [4] 101%

Cc1nc(N)nc(N)c1OCc1cccc2c1ccc1ccccc12
inactive: growth inhibition [1] 16% | inhibition [3] 1% | outcome [5] | outcome [6] | outcome [7] | outcome [8]
active: inhibition [2] 54% | growth inhibition [4] 95%

COc1ccccc1C1CCN(C2CCC(NC(=O)/C=C/c3cc(C(F)(F)F)ccc3F)CC2)CC1 (stereo not given)
active: growth inhibition [4] 97%
inactive: growth inhibition [1] 32% | inhibition [2] 39% | inhibition [3] -3% | outcome [5] | outcome [6] | outcome [7] | outcome [8]
